Laboratory results from publication PMC4552634, “A New Set of Chemical Starting Points with Plasmodium falciparum Transmission-Blocking Potential for Antimalarial Drug Discovery” (PLoS ONE, 2015).
Read-outs that look alike come from different tables or passages of the source. In all, about 13,000 compounds went through this assay and about 3,200 (25%) showed an effect of 50% or more. The list shows a part of the results.

Test system: P. falciparum stage V gametocytes
Set-up: BacTiter-Glo ATP luminescence viability of purified stage V gametocytes in 384-well plates, per cent inhibition versus DMSO
Conditions: 48 h, 5 µM, inhibitor

SMILES	% Inhibition [%]	% Inhibition (% Inhibition) [%]
COc1ccc(NC(C)C(=O)Nc2ccc(Br)cc2)cc1S(=O)(=O)N1CCCCC1 (centres unmarked) [TCMDC-125032]	-25.53	–
CS(=O)(=O)c1ccc(CCNCc2ccc(-c3ccc(CNC4CCN(Cc5ccccc5)CC4)cc3)nc2)cc1 [TCMDC-141614]	33.12	–
COc1cccc(-c2cc(C(=O)Nc3cc(Oc4ccc(O)cc4)cc([N+](=O)[O-])c3)on2)c1 [TCMDC-125290]	-10.41	–
N#Cc1ccc(-c2ccc(C(=O)NCCCCN3CCC(c4nc5ccccc5[nH]4)CC3)cc2)cc1 [TCMDC-133362]	24.39	–
O=[N+]([O-])c1ccc(Oc2c(Cl)cc(S(=O)(=O)NC3CCC(CN4CCC(c5c[nH]c6ccccc56)CC4)CC3)cc2Cl)c(Cl)c1 (centres unmarked) [TCMDC-140165]	62.46	–
Cc1ccc(NC(=O)c2ccc(CN3CCCN(Cc4cccc(O)c4)CC3)cc2)cc1C [TCMDC-136427]	11.16	–
CCNC(=O)Nc1cccc(-c2ccc(-c3nc4cccc(C)c4[nH]3)s2)c1 [TCMDC-133169]	-0.5138	–
CS(=O)(=O)NCCCNCc1cccc(-c2ccc(-c3nc4cc(C(F)(F)F)ccc4[nH]3)s2)c1.O=C(O)C(F)(F)F [TCMDC-133083]	-25.93	–
CCc1c(CCNCC/C=C/CCNCCc2ccc(OC)c(OC)c2CC)ccc(OC)c1OC [TCMDC-132062]	100.4	–
CCNC(=O)Nc1ccc(-c2ccc(-c3nc4cccc(C)c4[nH]3)s2)cc1 [TCMDC-133170]	11.61	–
Cn1c(=N)cc(-c2cccc(I)c2)c2c(=O)[nH]c(N)nc21 [TCMDC-137835]	7.838	–
Cc1nc2c(=O)sc3ccccc3c2n1Cc1ccccc1 [TCMDC-125754]	-11.8	–
COc1cc(OC)nc(-c2cccc(NC(=O)c3ccc4c(=O)n(CCN5CCCCC5)cnc4c3)c2)n1 [TCMDC-132360]	-43.17	–
Cc1ccc(NC(=O)c2cc(Br)cc(N3CCC(N(C)C)CC3)c2)cc1F [TCMDC-135144]	-10.77	–
Cc1cc(N[C@@H](Cc2ccccc2)C(=O)NCc2cccs2)nc(NCCc2ccc(F)cc2)n1 [TCMDC-134787]	66.5	–
CCc1ccc(CN2CCC(CNC(=O)c3cc(-c4ccccc4F)cs3)C2)cc1 (centres unmarked) [TCMDC-134431]	96.16	–
COc1ccc(NC(=O)[C@H](CC(C)C)Nc2cc(C)nc(NCCOc3ccccc3)n2)cc1 [TCMDC-134760]	36.25	–
CC(C)CCN1CCC(Oc2ccc(NC(=O)c3cccs3)cc2Cl)CC1 [TCMDC-133974]	92.16	–
CCc1cc2c3c(N)nc(N)nc3ccc2n1C(CC)CC [TCMDC-137309]	2.246	–
COc1ccc2ncc(F)c(CCN3CC(O)C(CNCc4nc5c(cc4Cl)OCC(=O)N5)C3)c2n1 (centres unmarked) [TCMDC-136031]	–	24.96
COc1cc(OC)cc(C(=O)Nc2nc(-c3ccc(NC(=O)c4ccccc4)cc3)cs2)c1 [TCMDC-125112]	-27.73	–
CCN(CC)CCN(Cc1ccc(-c2ccc(C(F)(F)F)cc2)cc1)C(=O)Cn1c(CCc2cc(F)c(F)c(F)c2)nc(=O)c2ccccc21 [TCMDC-140944]	66.72	–
CC(C)(CNCc1ccc(Cl)cc1)c1nc(-c2ccc(Cl)c(O)c2)c(-c2ccncc2)[nH]1 [TCMDC-140548]	-50.17	–
CCNCc1ccc(-c2cccc(-c3nc4ccccc4[nH]3)c2)cc1 [TCMDC-132568]	85.38	–
NC1=NC(Cc2ccccc2)(c2ccncc2)C(=O)N1CCCc1ccccc1 (stereo not drawn) [TCMDC-136557]	2.084	–

SMILES	% Inhibition [%]	% Inhibition (% Inhibition) [%]
Cc1[nH]c(C)c(-c2ccc(-c3cccc(Cl)c3)nc2)c(=O)c1Br [TCMDC-136160]	67.06	–
CC(C)[C@H](NC(=O)c1c(F)cccc1F)C(=O)Nc1ccc(Cc2nc3ccccc3s2)cc1 [TCMDC-125031]	63.22	–
O=C(Nc1cccc(F)c1)c1ccc(C(=O)NC2CCN(CC3CCCCC3)C2)cc1 (stereo not drawn) [TCMDC-136741]	0.01446	–
O=[N+]([O-])c1ccc(CNCCCCCCNCc2ccc([N+](=O)[O-])c3ccccc23)c2ccccc12 [TCMDC-137830]	10.64	–
Cc1[nH]c(C)c(-c2ccc(Oc3ccc(Cl)cc3)cc2)c(=O)c1Cl [TCMDC-137418]	32.25	–
O=C1OC2(CCN(Cc3cccc(-c4ncc[nH]4)c3)CC2)CN1CCNCc1ccccc1 [TCMDC-136733]	-38.21	–
Cc1cc(C)cc(OCC(O)CN(Cc2cc(Cl)cc(Cl)c2)C(=O)Nc2ccc([N+](=O)[O-])cc2)c1 (centres unmarked) [TCMDC-141478]	-6.134	–
CCN(CC)CCN(Cc1ccc(-c2ccc(C(F)(F)F)cc2)cc1)C(=O)Cn1c(CCc2ccc(F)c(F)c2F)nc(=O)c2cccnc21 [TCMDC-141002]	20.31	–
CC(C)CNCc1ccc(-c2cccc(CN(CCN(C)C)C(=O)CCC3CCCC3)c2)cc1 [TCMDC-140553]	109.4	–
Cc1cc(-c2ccc(CNC3CCN(C)CC3)cc2)ccc1S(=O)(=O)NCc1ccccc1 [TCMDC-132474]	44.56	–
CN1CCC(C(=O)N(Cc2ccc(-c3ccc(CNCCc4ccc(S(C)(=O)=O)cc4)cn3)cc2)Cc2ccc3c(c2)OCO3)CC1 [TCMDC-141505]	98.95	–
CN(C)CCOc1cc(NC(=O)Nc2ccc(-c3ccncc3)c(C(F)(F)F)c2)ccc1Cl [TCMDC-139224]	-31.22	–
O=C(NC1CCCc2ccccc21)C1CCCN(C(=O)c2ccc(O)c(-c3ccc(Cl)c(Cl)c3)c2)C1 (centres unmarked) [TCMDC-140890]	19.76	–
CCCCCCCN1CC[C@@H](CCCc2ccnc3ccc(OC)cc23)[C@@H](CCN)C1 [TCMDC-139278]	113.6	–
Cc1sc(NC(=O)Cc2cccc(C(F)(F)F)c2)nc1-c1cccc(Cl)c1 [TCMDC-125144]	54.43	–
CN1CCN(CC(=O)Nc2ccc(-c3csc(-c4nc5ccccc5[nH]4)c3)cc2)CC1 [TCMDC-132392]	-27.46	–
Cc1onc(-c2ccccc2Cl)c1C(=O)Nc1cc(Cl)c(Cl)cc1Cl [TCMDC-123514]	9.365	–
Cc1ccc(Cn2c(N3CCC(C(=O)NCc4cccs4)CC3)nc3ccccc32)cc1 [TCMDC-124400]	16.64	–
CC(=O)c1cccc2cc(C(=O)NC3CCC(CCN4CCc5ccc(C#N)cc5C4)CC3)[nH]c12 (centres unmarked) [TCMDC-139192]	14.52	–
Cc1ccccc1C1CCN(C2CCC(NC(=O)/C=C/c3cccc(Cl)c3Cl)CC2)CC1 (centres unmarked) [TCMDC-133519]	-94.66	–
Cc1cc(N2CCCC2)nc(Nc2ccc(NC(=O)Cc3ccccc3)cc2)n1 [TCMDC-124967]	-3.146	–
O=[N+]([O-])c1cccc(CNCC2CCN(Cc3ccc4ccccc4c3)CC2)c1 [TCMDC-141207]	30.18	–
Cc1ccccc1C1CCN(c2ncc(C(=O)NC3CC3)cc2Cl)CC1 [TCMDC-134609]	14.1	–
CCCC(C)Nc1nc(C)cc(N[C@@H](CC(C)C)C(=O)NCc2ccc(C)cc2)n1 (some centres unmarked) [TCMDC-134897]	-16.22	–
COc1ccc(-c2ccc3c(-c4ccc(F)cc4)cnc(N)c3c2)cn1 [TCMDC-134503]	16.03	–
